Assay results taken from PubChem BioAssay.

Test system: Human papillomavirus type 1a E7 protein (residues 1-88)
Test: HPV1a E7 small-molecule binders, primary screen, biochemical, small-molecule microarray, residues 1-88, 635 nm (AID 1129)
Details: small-molecule microarray binding, fluorescence 635 nm; higher = more signal

SMILES	composite z-score
CO[C@H]1O[C@H](CO)[C@@H](OC(=O)Nc2ccc(Oc3ccccc3)cc2)[C@H](OC(=O)Nc2ccccc2)[C@H]1OC(=O)Nc1ccccc1	1.27
O=C(CS)NCCCCCCNC(=O)[C@H]1C[C@H]2C(=O)NCC(=O)N2[C@H]1c1ccc(O)cc1	-0.591
COCCOC(=O)N1C(=O)[C@@]2(c3cc(C#CCCO)ccc31)[C@H](c1ccc(O)cc1)N1[C@H](c3ccccc3)[C@H](c3ccccc3)OC(=O)[C@H]1[C@@H]2C(N)=O	0.215
CC(C)(C)N1CC=CC23O[C@@H]4/C=C\CCCOC(=O)C4[C@H]2C(=O)N(CCO)[C@@H]3C1=O (some centres undefined)	0.193

Target: Focal adhesion kinase 1 (Homo sapiens) (UniProt Q05397)
Sequence (Q05397 whole entry, looked up): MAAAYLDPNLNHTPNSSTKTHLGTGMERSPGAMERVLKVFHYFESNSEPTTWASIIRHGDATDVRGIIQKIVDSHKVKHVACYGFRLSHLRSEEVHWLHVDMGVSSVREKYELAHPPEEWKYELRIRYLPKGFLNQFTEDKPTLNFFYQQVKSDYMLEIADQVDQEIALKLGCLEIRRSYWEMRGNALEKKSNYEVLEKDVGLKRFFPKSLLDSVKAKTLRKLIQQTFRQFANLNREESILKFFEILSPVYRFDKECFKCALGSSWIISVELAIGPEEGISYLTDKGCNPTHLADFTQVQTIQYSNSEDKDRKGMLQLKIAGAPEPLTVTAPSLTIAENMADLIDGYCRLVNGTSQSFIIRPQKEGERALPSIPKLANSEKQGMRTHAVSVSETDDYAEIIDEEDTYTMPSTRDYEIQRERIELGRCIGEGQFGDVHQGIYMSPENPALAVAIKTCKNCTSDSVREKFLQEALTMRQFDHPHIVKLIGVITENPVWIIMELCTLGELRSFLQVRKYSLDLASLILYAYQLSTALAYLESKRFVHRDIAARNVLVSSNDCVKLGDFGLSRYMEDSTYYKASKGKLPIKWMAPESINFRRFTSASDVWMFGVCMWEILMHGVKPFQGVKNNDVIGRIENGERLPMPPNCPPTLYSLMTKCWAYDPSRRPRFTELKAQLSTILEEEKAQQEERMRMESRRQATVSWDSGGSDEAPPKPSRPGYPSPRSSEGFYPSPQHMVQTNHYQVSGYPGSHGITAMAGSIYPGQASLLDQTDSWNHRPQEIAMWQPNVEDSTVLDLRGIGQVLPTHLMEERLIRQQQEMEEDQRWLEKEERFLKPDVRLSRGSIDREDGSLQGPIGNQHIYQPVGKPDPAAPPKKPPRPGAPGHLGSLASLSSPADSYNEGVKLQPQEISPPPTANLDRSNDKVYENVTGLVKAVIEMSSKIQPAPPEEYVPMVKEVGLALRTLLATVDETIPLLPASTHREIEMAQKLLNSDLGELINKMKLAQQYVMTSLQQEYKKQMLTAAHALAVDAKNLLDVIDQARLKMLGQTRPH
Test: small-molecule microarray binders of FAK, primary screen, biochemical, 635/667 nm fluorescence, BSA, DTT (AID 1130);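 note: composite of spot emission at 667 nm and signal to noise over triplicate slides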
Details: PTK2 binding, 635 nm fluorescence, higher = more signal

SMILES	composite z-score
COc1cc(CO)ccc1OC(C)=O	0.315
COc1ccc(C#Cc2ccc3c(c2)[C@]2(C(=O)N3)[C@H](c3ccc(O)cc3)N3[C@H](c4ccccc4)[C@H](c4ccccc4)OC(=O)[C@H]3[C@@H]2C(=O)N2CCCCCCC2)cc1	0.75
CN1C=C(C(=O)OCCS(C)(=O)=O)C(C(=O)OCCS(C)(=O)=O)=CC(CCCO)=CC1C1CC1 (centres undefined)	0.686
COCCOC(=O)N1C(=O)[C@@]2(c3cc(C#CCC(C(=O)OC)C(=O)OC)ccc31)[C@H](c1ccc(O)cc1)N1[C@H](c3ccccc3)[C@H](c3ccccc3)OC(=O)[C@H]1[C@@H]2C(N)=O	0.242
COc1ccc(NN2C(C(O)c3ccc(OC)c(OCc4ccccc4)c3)C=CC3C(=O)N(C4CCCCC4)C(=O)C32)cc1 (centres undefined)	0.625
CC(C)N1CC=CC23O[C@@H]4C=CCOC(=O)[C@@H]4[C@H]2C(=O)N(CCO)[C@@H]3C1=O (some centres undefined)	-0.346
O=C1c2ccccc2[C@@]2(Cc3ccccc3N(Cc3ccccc3)C2=O)[C@H](c2ccc(CO)cc2)N1C1CCCCC1	0.117
CO[C@H]1O[C@H](CO)[C@@H](OC(=O)Nc2ccc3c(c2)OCO3)[C@H](OC(=O)Nc2ccccc2)[C@H]1OC(=O)Nc1ccccc1	0.927
CC(C)C[C@@H]1NC(=O)[C@@H]2C[C@H](C(=O)NCCCCCC[N+](C)(C)C)[C@H](c3ccc(O)cc3)N2C1=O	0.11
N#Cc1ccc(NN2C(C(O)C3CCCCC3)C=CC3C(=O)N(c4ccccc4)C(=O)C32)cc1 (centres undefined)	0.533
O=c1oc(-c2ccccc2)nc2cc(Br)ccc12	0.704
COC(=O)[C@@]1(Cc2ccc(OC)cc2)[C@H]2c3cc(C(=O)N(C)C)n(Cc4c(OC)[nH]cc(C)c4=O)c3C[C@H]2CN1C(=O)c1ccccc1	0.66
CC(C)NC(=O)[C@@H]1c2ccccc2C(=O)N(Cc2ccccc2)[C@H]1c1ccc(CO)cc1	0.512
O=C1C=CC(=O)[C@@H]2CC(COc3ccccc3)=C3[C@@H](CCc4ccccc4)OB(O)C[C@@H]3[C@H]12	-0.0461
C=CCC(OC(C)=O)[C@@H]1[C@@H](N(Cc2cccc3ccccc23)C(=O)c2cccc3ccccc23)c2cc(OCCCO)ccc2N1C(=O)c1ccc2ccccc2n1 (some centres undefined)	0.791
O=C1[C@]2(CO)C=C(Br)[C@@H](C[C@@H]2c2ccccc2)[C@@]12CO2	-0.0687
COCC1=C2[C@@H](CCc3ccccc3)OB(O)C[C@@H]2[C@@H]2C(=O)N(Cc3ccccc3)C(=O)[C@@H]2C1	-0.138
CCOC(=O)C1=CC[C@@H](c2ccccc2)N(S(=O)(=O)c2ccc(C)cc2)[C@H]1C(=O)OCC	1.17
Cc1ccccc1C(O)C1C=CC2C(=O)N(C)C(=O)C2N1Nc1ccccc1 (centres undefined)	0.175
C=CCC(OC(C)=O)[C@@H]1[C@@H](N(Cc2ccc(-c3ccccc3)cc2)C(=O)Cc2ccc(OC)cc2)c2cc(OCCCO)ccc2N1C(=O)c1ccc2ccccc2n1 (some centres undefined)	0.0569
CCN(CC)c1ccc(N2CC=CC34O[C@@H]5C=CCCOC(=O)C5[C@H]3C(=O)N(CCCCCO)[C@@H]4C2=O)cc1 (some centres undefined)	-0.172
C[C@]1(C(=O)NCc2ccccc2)c2ccccc2C(=O)N(Cc2ccc(OC(F)(F)F)cc2)[C@H]1c1ccc(CO)cc1	0.549
CC(=O)Nc1cc(Br)ccc1C(=O)O	-0.0817
COC(=O)C[C@H]1O[C@]2(C(=O)N(Cc3ccccc3)c3ccc(NC(C)=O)cc32)[C@@H](C)[C@@H]1[Si](C)(C)c1ccc(OC)cc1	-0.0722
COCCOC(=O)N1C(=O)[C@@]2(c3cc(C#CCC(C(=O)OC)C(=O)OC)ccc31)[C@H](C(=O)N1CCN(c3ncccn3)CC1)[C@H]1C(=O)O[C@H](c3ccccc3)[C@H](c3ccccc3)N1[C@@H]2c1ccc(OCCO)cc1	0.21
